From PubChem
Sampled rows, rich in hits. Any-hit rate of the full collection: about 4.8%.
DAX1 inh-1: blocks DAX1 repression of SF-1 activated StAR promoter. HEK293T StAR-luciferase reporter, SF-1/DAX-1 repression relief. inhibition, % at 6.8 µM. 370,000 compounds, 1.1% hits;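 active = inhibition above the mean over all tested compounds plus 3 SD, cut at about 3.6% in these data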;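 note: 0% = DAX-1 cells with DMSO and 100% = cells lacking DAX-1 with DMSO; higher inhibition means more luminescence from relief of DAX-1 repression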
DAX1 inh-2: NR0B1 (DAX1) inhibition. P51843. HEK293 Gal4-DAX1 luciferase reporter, luminescence. inhibition, % at 6.75 µM. 340,000 compounds, 0.99% hits. AID 504766;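 active = inhibition above the mean over all tested compounds plus 3 SD, cut at about 4.2% in these data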;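 note: 0% = DAX1-transfected cells with DMSO and 100% = empty-vector control cells with DMSO; inhibition shows as a rise in luminescence from relieved DAX1 repression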
Target sequence (P51843 207-470 limits assumed): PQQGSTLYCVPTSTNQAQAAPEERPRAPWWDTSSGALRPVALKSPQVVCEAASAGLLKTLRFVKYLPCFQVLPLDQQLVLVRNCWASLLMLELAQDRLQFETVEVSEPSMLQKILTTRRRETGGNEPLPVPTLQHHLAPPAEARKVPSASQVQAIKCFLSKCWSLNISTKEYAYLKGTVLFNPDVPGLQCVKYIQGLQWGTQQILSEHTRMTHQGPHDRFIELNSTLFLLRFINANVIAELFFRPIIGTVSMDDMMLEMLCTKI
hgDAF-12 ag: hgDAF-12 agonism, primary luciferase screen; AID 687014; activation, % at 6.8 µM; 370,000 compounds, 1.8% hits; HEK293 GAL4-hgDAF12 UAS-luciferase reporter, agonist luminescence; normalized to butyrate control;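 active = activation above a cutoff set at the mean of all screened compounds plus 3 SD, cut at about 10% in these data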;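 note: 0% = DMSO wells and 100% = sodium butyrate wells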
SMARCA2 activ: SMARCA2 function activation, primary screen. MG213 cells, MMTV-luciferase reporter, dexamethasone, overnight. activation, % at 9.1 µM. 370,000 compounds, 1% hits. AID 652017; in the data active = activation above about 7.8%;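 note: 0% = vehicle wells and 100% = reference activator wells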
hcDAF12 agonist: H. contortus DAF-12 activation, primary screen; HEK293 hcDAF-12 lit1-tk-luc reporter, luminescence; 0% DMSO, 100% Δ7-dafachronic acid; activation, % at 6.8 µM; 370,000 compounds, 1.4% hits;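 active = activation above the mean of all tested compounds plus 3 SD, cut at about 5.5% in these data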;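 note: 100% = response to 3 µM Δ7-dafachronic acid high control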
ssDAF-12 act: S. stercoralis DAF-12 activation, primary screen | 370,000 compounds, 1% hits | activation, % at 6.8 µM | HEK293 ssDAF-12/GRIP1 lit1-tk-luc reporter, luminescence; % of 3 µM dafachronic acid response;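 active = activation above the mean over all tested compounds plus 3 SD, cut at about 0.9% in these data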;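 note: 0% = DMSO-only wells and 100% = 3 µM delta7-dafachronic acid wells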
DAX1 inh confirm: NR0B1 (human) inhibition, confirmation | HEK293T StAR-promoter luciferase reporter, SF-1/DAX-1 repression | AID 652134 | shares compounds with DAX1 inh-1 | inhibition, % at 6.8 µM | 2,400 compounds, 87% hits;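 active = inhibition above the average of every tested compound plus 3 SD, cut at about 3.8% in these data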;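 note: 0% = DAX-1 cells with DMSO and 100% = no DAX-1 control cells with DMSO; active compounds raise luminescence by relieving repression of the StAR reporter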
Target sequence (P51843 whole entry, looked up): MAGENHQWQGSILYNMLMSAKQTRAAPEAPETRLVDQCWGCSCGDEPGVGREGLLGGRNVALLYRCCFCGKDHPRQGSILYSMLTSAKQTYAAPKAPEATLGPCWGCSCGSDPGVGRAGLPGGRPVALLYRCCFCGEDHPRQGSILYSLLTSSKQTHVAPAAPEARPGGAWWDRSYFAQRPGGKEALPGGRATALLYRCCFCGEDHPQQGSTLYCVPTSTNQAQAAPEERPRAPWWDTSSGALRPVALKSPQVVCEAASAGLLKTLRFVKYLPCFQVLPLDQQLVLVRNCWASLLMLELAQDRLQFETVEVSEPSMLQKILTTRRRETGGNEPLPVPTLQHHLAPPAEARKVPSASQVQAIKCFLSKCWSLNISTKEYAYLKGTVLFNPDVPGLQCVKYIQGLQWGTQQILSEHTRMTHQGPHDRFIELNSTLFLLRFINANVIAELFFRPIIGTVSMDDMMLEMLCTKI
SF1 mutant ctr: counter-screen for DAX1 inhibitors: nonselective inhibitors with SF-1 AF2 mutant. shares compounds with DAX1 inh-1. HEK293 StAR-luciferase, luminescence. inhibition, % at 6.8 µM. 2,400 compounds, 78% hits. AID 652136;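 active = inhibition above the mean of all tested compounds plus 3 SD, cut at about 3% in these data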;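 note: 0% = DAX-1 transfected cells with DMSO and 100% = cells without DAX-1 with DMSO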
SMARCA2 act conf: SMARCA2 activation, confirmation screen; 3,500 compounds, 30% hits; shares compounds with SMARCA2 activ; AID 652260; MG213 cells, MMTV-luciferase with dexamethasone, luminescence, overnight; MG213 cells expressing E1A, Rb sequestered; DMSO wells 0%, reference activator 100%; activation, % at 9.1 µM;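 active = activation above its plate's cutoff, the mean activation of tested wells plus 3 SD, cut at about 7.9% in these data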
GAL4-VP16 Luc: activates GAL4-VP16 luciferase, flagging SMARCA2 activator hits; HEK293 GAL4-VP16 pG5luc reporter, luciferase luminescence; scaled: DMSO wells 0%, SAHA wells 100%; 3,500 compounds, 41% hits; AID 686939; activation, % at 9.1 µM; shares compounds with SMARCA2 activ;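 active = activation above the solvent-only control well mean plus 3 SD, averaged across control plates, cut at about 5.2% in these data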
LXRb hcDAF ctr: LXR-beta agonism as hcDAF-12 counter-screen | AID 743027 | 3,400 tested, under 10 active | HEK293 Gal4-LXR tk-luc reporter, luminescence, 24 h; normalized: DMSO 0%, positive control 100% | shares compounds with hcDAF12 agonist | activation, % at 6.8 µM;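 active = mean percent activation of the reporter above a cutoff set as the average over tested compounds plus their standard deviation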
hcDAF12 conf: hcDAF-12 agonism, confirmation assay. shares compounds with hcDAF12 agonist. HEK293 hcDAF-12 lit1-tk-luc reporter, luminescence; % of Δ7-dafachronic acid response. activation, % at 6.8 µM. 3,400 compounds, 61% hits;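 active = mean activation across triplicate tests above the threshold derived from the earlier primary screen, cut at about 5.5% in these data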;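 note: 0% = DMSO only wells and 100% = 3 µM Δ7-dafachronic acid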
hgDAF12 conf: confirmation of H. glycines DAF-12 agonists; 3,300 compounds, 80% hits; activation, % at 6.8 µM; HEK293 GAL4-hgDAF12 luciferase reporter, agonist mode; percent of butyrate response; shares compounds with hgDAF-12 ag;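 active = mean activation over triplicate wells above the hit cutoff derived from the earlier primary screen, cut at about 11% in these data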;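 note: 0% = DMSO low control and 100% = 2 mM sodium butyrate high control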
LXR ag 2: LXR-beta agonism as DAF-12 counter-screen | shares compounds with hgDAF-12 ag | HEK293 Gal4-LXR luciferase reporter, 24 h | activation, % at 6.8 µM | 3,300 tested, under 10 active;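 active = mean activation of the triplicate above a set limit carried over from the primary screen, none filed active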
An asterisk follows results filed as active; . = no result shown; ! = repeats disagree.

SMILES	DAX1 inh-1	DAX1 inh-2	hgDAF-12 ag	SMARCA2 activ	hcDAF12 agonist	ssDAF-12 act	DAX1 inh confirm	SF1 mutant ctr	hgDAF12 conf	LXR ag 2	others
COC(=O)c1cc(-c2ccc(-c3ccccc3)c(F)c2)c(=O)n2c1CCC2	0	.	0	0	-1	-1	.	.	.	.
COC(=O)[C@]12C[C@H](CC(=O)NCC34CC5CC(CC(C5)C3)C4)C(=O)N(Cc3ccc(Cl)cc3Cl)C1=C[C@H](C1CCCC1)O[C@@H]2C	0	.	2	8	-1	0	.	.	.	.
Cc1ccc(/C=C/C(=O)N2CCc3ccccc32)o1	5.2*	2	13*	5	13*	1.3*	16*	7.3*	.	.	LXRb hcDAF ctr=2;hcDAF12 conf=9.9*
CC[C@H](CCCCCCCn1ccc2ccccc21)CCC(=O)N(c1ccccc1)c1ccccc1	-1	.	1	1	2	-2	.	.	.	.
O=C(Nc1ccc(-c2cnco2)cc1)c1ccc(F)cc1F	0	3	10	4	0	-1	.	.	.	.
COc1cccc(-c2noc(-c3ccc4c(c3)OCO4)n2)c1	6.1*	4.3*	17*	5	5	1.8*	13*	4.0*	17*	1
CN(C)c1ccc(P(=O)(Nc2ccccc2)N2CCOCC2)c(NC(=O)c2cccs2)c1 (configuration not stated)	0	0	3	1	4	1	.	.	.	.
Cc1cnc(NC(=O)c2cc3ccccc3o2)s1	7.3*	6.4*	19*	1	10*	1.9*	17*	8.9*	15*	1	LXRb hcDAF ctr=1;hcDAF12 conf=14*
O=C(CSC(=S)N1CCCC1)c1ccccc1	9.6*	-1	18*	3	4	0	9.5*	7.4*	14*	1
Cc1cc2nc(C3CCCCC3)c(Cc3ccsc3)n2c(C)c1Br	-2	.	2	-2	1	-1	.	.	.	.
O=C(CCCc1ccccn1)c1ccccc1	5.6*	1	18*	4	7.7*	0	11*	5.8*	11*	1	LXRb hcDAF ctr=1;hcDAF12 conf=3
CCC(C(=O)Nc1ccccc1N1CCCC1)c1ccccc1F (configuration not stated)	-1	.	3	-3	-2	-1	.	.	.	.
CN[C@H]1C[C@H]2c3cc(-c4ccc5c(c4)OCO5)ccc3CCN2C[C@H]1[C@H](C)O	0	.	1	-1	-1	-1	.	.	.	.
CC(C)(C)C(=O)N1CCC[C@]2(CC[C@H](CCC#N)O2)C1	0	.	1	-1	1	-1	.	.	.	.
CCCS(=O)(=O)NC(=O)C1(C)CCCN(C(=O)c2cc(F)cc(F)c2)C1 (configuration not stated)	0	.	2	-2	1	0	.	.	.	.
Cc1ccc2cc3c(N)c(C(=O)N4CCOCC4)sc3nc2c1	5.6*	5.1*	16*	9.5*	6.2*	1.0*	12*	5.9*	1	0	SMARCA2 act conf=14*;GAL4-VP16 Luc=14*
Fc1cc(F)c(CSc2nnc(-c3cccnc3)n2Cc2ccccc2)cc1F	0	.	-1	2	-2	-1	.	.	.	.
COc1ccc(OCc2cc(C(=O)NC(C)Cn3cncn3)no2)c(Cl)c1 (configuration not stated)	6.0*	2	11*	1	6.7*	0.9*	3	1	.	.	LXRb hcDAF ctr=0;hcDAF12 conf=6.8*
Cc1ccc(C2=NN3C(C2)c2ccccc2OC32C(=O)Nc3ccccc32)cc1 (configuration not stated)	5.3*	2	25*	0	19*	2.2*	9.9*	9.4*	20*	1	LXRb hcDAF ctr=1;hcDAF12 conf=8.3*
S=C(NNc1ccnc2cc(Cl)ccc12)Nc1ccc(Cl)cc1Cl	-1	0	0	-3	-1	-2	.	.	.	.
COc1cccc(-c2cc(C(=O)N3CCCCCC3)no2)c1	9.6*	2	18*	1	8.1*	1	17*	7.3*	18*	1	LXRb hcDAF ctr=2;hcDAF12 conf=6.7*
O=C(NCCc1ccc(Cl)cc1)c1ccc2c(c1)OCO2	11*	1	13*	7	4	0	12*	6.6*	16*	1
Cc1nc(Nc2nc3ccccc3o2)nc(C)c1C	4.6*	4	15*	5	6.0*	0	14*	5.8*	16*	1
C/C(=N\Nc1cccc2cccnc12)c1ccccc1O	5.6*	9.6*	25*	2	25*	4.2*	14*	4.3*	.	.	LXRb hcDAF ctr=3;hcDAF12 conf=20*
O=C(NN=Cc1ccccc1O)C(=O)Nc1ccc(F)cc1	-1	.	1	-6	0	-2	.	.	.	.
O=c1c(-c2ccco2)nc2ccccc2n1C(c1ccccc1)c1nc2ccccc2[nH]1 (configuration not stated)	4.7*	.	16*	11*	5	0	3	2	10	0	SMARCA2 act conf=8.9*;GAL4-VP16 Luc=5.6*
